A selection: hits, their analogues and other compounds. The true share with any hit is near 2%.
APOBEC3A inh – inhibitors of human APOBEC3A DNA deaminase; inhibition, % at 20 µM; recombinant A3A, FAM/TAMRA ssDNA deamination fluorescence; P31941; hit rate 0.41% among 330,000; AID 493011;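 active means at least 40% inhibition at 20 µM here, with at most 30% in a related deaminase screen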
Target sequence (P31941 whole entry, looked up): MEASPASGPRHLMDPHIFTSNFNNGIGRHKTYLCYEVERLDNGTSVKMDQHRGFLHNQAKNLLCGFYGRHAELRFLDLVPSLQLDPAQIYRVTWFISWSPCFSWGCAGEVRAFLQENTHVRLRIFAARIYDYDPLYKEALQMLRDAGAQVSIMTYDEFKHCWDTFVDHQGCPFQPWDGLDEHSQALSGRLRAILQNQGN
GC-B act – GC-B (human) receptor activation; hit rate 0.11% among 370,000; HEK293-GC-B cells, CNP EC30, cGMP TR-FRET; 0% at EC30 CNP, 100% saturating CNP; P20594; AID 1920062; activation, % at 10 µM;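 active means activation at 10 µM reaching about 35% in either raw or pattern-adjusted values, limit read from the data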
NPR1 activator – GC-A (human) enzyme activation | hit rate 0.14% among 370,000 | P16066 | AID 1671463 | HEK293 GC-A cells, cGMP TR-FRET, EC30 ANP; 0% at EC30 ANP, 100% saturating ANP | activation, % at 10 µM; in the data active means activation above about 40%
A3G deaminase – APOBEC3G (human) deaminase inhibition; recombinant A3G, ssDNA deamination FAM/TAMRA fluorescence; inhibition, % at 20 µM; hit rate 0.28% among 330,000; AID 493012;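 active means inhibition of at least 40% at 20 µM, with no more than 30% in the related APOBEC3A deaminase screen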
Target sequence (Q9HC16 whole entry, looked up): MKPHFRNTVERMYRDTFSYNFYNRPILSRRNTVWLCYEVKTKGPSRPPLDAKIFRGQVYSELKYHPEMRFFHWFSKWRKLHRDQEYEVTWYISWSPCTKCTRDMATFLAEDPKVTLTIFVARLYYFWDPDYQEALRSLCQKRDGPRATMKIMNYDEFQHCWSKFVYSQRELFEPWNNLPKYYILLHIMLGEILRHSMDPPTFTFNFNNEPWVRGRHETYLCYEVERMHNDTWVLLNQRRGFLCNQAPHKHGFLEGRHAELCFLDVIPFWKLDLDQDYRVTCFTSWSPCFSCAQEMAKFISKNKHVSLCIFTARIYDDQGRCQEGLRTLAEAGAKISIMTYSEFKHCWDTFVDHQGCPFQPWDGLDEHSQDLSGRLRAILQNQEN
Neddylation inh – cullin neddylation inhibition; TR-FRET cullin neddylation, biochemical; AID 651699; hit rate 0.58% among 360,000; P61081+Q13564; inhibition, % at 25 µM; in the data active means inhibition above about 36%
PfG6PD inh – PfG6PD (Plasmodium falciparum) enzyme inhibition | PfGluPho enzyme, NADPH resazurin-diaphorase fluorescence | inhibition, % at 20 µM | hit rate 0.78% among 350,000 | AID 504690;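 active means inhibition reaching at least a set limit at 20 µM in the primary screen, cut at about 59% in these data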
APOBEC3G confirm – confirmation of human APOBEC3G DNA deaminase inhibitors | shares compounds with A3G deaminase | inhibition, % at 20 µM | hit rate 72% among 890 | AID 493152 | recombinant A3G ssDNA deaminase, UDG/FAM-TAMRA fluorescence;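 active means inhibition reaching a set limit in any replicate at 20 µM, the limit being 80% of the first screen's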
UDG ctr A3G – counter-screen for APOBEC3G inhibitors: E. coli UDG. UDG counterscreen, FAM/TAMRA oligo fluorescence. 710 tested, under 10 active. AID 504715. inhibition, % at 20 µM. shares compounds with A3G deaminase;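 active means compounds giving 40% or more inhibition at 20 µM in any one of the three replicates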;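 further: inhibitors lower the FAM signal released by uracil excision and alkaline cleavage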
PfGluPho conf – confirmation of Plasmodium falciparum G6PD inhibitors; shares compounds with PfG6PD inh; recombinant PfGluPho, NADPH-diaphorase-resazurin fluorescence; inhibition, % at 20 µM; hit rate 34% among 2,400;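 active means inhibition of at least 50% at 20 µM in any single replicate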
Of the large screens only hits and unclear results are named; the others gave an inactive call (follow-up assays come after a bar, where shown).

Cn1c(-c2sc3ccccc3c2Cl)n[nH]c1=S	A3G deaminase 41 | APOBEC3G confirm 63 | UDG ctr A3G inactive
CN(CC(=O)Nc1ccc(F)cc1)CC(=O)N(C)C1(C#N)CCCCC1	none
S=c1[nH]nc(-c2ccco2)n1/N=C/c1c(Cl)cccc1Cl	A3G deaminase 43 | APOBEC3G confirm 71 | UDG ctr A3G inactive
CC(C)(C)S(=O)(=O)Cc1nc(-c2ccc(Cl)c(Cl)c2)cs1	A3G deaminase 67 | APOBEC3G confirm inactive
COc1ccc(S(=O)(=O)n2nc(OC(=O)c3cccs3)cc2N)cc1	A3G deaminase 54 | APOBEC3G confirm inactive
CC(=O)c1sc2nc(-c3cccs3)ccc2c1N	A3G deaminase 44 | APOBEC3G confirm 31 | UDG ctr A3G inactive
S=C(c1ccc(-c2cccc(Cl)c2)o1)N1CCOCC1	GC-B act 35, A3G deaminase 43 | APOBEC3G confirm inactive | UDG ctr A3G inactive
O=C(Oc1ccc(Cl)c(Cl)c1)C1=CC=CN2CCS(=O)(=O)N=C12	none
CCC(=O)N1CCc2cc(S(=O)(=O)N3CCN(c4cc(Cl)ccc4C)CC3)ccc21	A3G deaminase 58 | APOBEC3G confirm inactive | UDG ctr A3G inactive
CCCCCCCCNS(=O)(=O)/C=C/c1ccccc1CNC(=O)OC(C)(C)C	none (no result: APOBEC3A inh, A3G deaminase, Neddylation inh, PfG6PD inh)
CCc1ccccc1NC(=O)C1CCN(C(=O)c2cccs2)CC1	none
O=C(NCCc1ccccc1)OCc1cn(Cc2ccc(Cl)cc2)nn1	none (no result: APOBEC3A inh, A3G deaminase, Neddylation inh, PfG6PD inh)
Cn1c(-c2csc(-c3ccccc3)n2)n[nH]c1=S	A3G deaminase 45 | APOBEC3G confirm 64 | UDG ctr A3G inactive
O=C(Cc1ccccc1)Nc1cccc([N+](=O)[O-])c1	none
C=CCn1c(C(C)NC(=O)c2ccc(C)cc2)n[nH]c1=S (configuration not stated)	none
Cc1cccc(/C=N/n2c(-c3ccncc3)n[nH]c2=S)c1	A3G deaminase 79 | APOBEC3G confirm 99 | UDG ctr A3G inactive
O=C(NCCC1=CCCCC1)c1coc(=O)c(Br)c1	none
CCOC(=O)c1cc(C#N)c(SCC(=O)c2cc(C#N)c(SC)nc2C)[nH]c1=O	A3G deaminase 43 | APOBEC3G confirm 17 | UDG ctr A3G inactive
Cn1cccc1/C=N/n1c(-c2ccco2)n[nH]c1=S	A3G deaminase 44 | APOBEC3G confirm 80 | UDG ctr A3G inactive
CCOC(=O)c1c2c3c(cccc3[nH]c1=O)C(=O)c1ccccc1-2	A3G deaminase 53 | APOBEC3G confirm inactive | UDG ctr A3G inactive
COC(=O)N1CCc2c(sc(NC(=O)C3COc4ccccc4O3)c2C(N)=O)C1 (configuration not stated)	A3G deaminase 50 | APOBEC3G confirm 21 | UDG ctr A3G inactive
S=c1[nH]nc(CSCCOc2ccccc2)o1	none
Cc1ccc(/C=N/n2c(-c3ccncc3)n[nH]c2=S)o1	A3G deaminase 47 | APOBEC3G confirm 90 | UDG ctr A3G inactive
COc1cc(C=NN=c2sc3ccccc3n2C)ccc1OCCO	none (no result: APOBEC3A inh, A3G deaminase, Neddylation inh, PfG6PD inh)
Cn1c(CSc2nc3ccccc3s2)n[nH]c1=S	A3G deaminase 48 | APOBEC3G confirm 58 | UDG ctr A3G inactive
Cc1ccc(-c2n[nH]c(=S)n2C)cc1	none (no result: APOBEC3A inh, A3G deaminase)
Cc1cc(C)cc(NC(=O)C2CCCN2C(=O)Oc2ccccc2)c1 (configuration not stated)	none
COc1ccc(OCc2n[nH]c(=S)n2Cc2ccco2)cc1	A3G deaminase 43 | APOBEC3G confirm 72 | UDG ctr A3G inactive
O=C(C(=O)N1CCC(CNC(=O)c2sc3ccccc3c2Cl)CC1)c1cccs1	none (no result: APOBEC3A inh, A3G deaminase, Neddylation inh, PfG6PD inh)
CCOC(=O)c1c2c3c(cccc3n(C)c1=O)C(=O)c1ccccc1-2	A3G deaminase 55 | APOBEC3G confirm inactive | UDG ctr A3G inactive
O=C(CSc1nnc(-c2ccco2)n1Cc1ccccc1)c1ccccc1	none
Cc1nn(-c2ccccc2)c2sc(C(=O)NCCc3ccccc3)cc12	none (no result: APOBEC3A inh, A3G deaminase, Neddylation inh, PfG6PD inh)
CC(C)(C)C(=O)OCc1nc(-c2ccc(Cl)cc2)cs1	none
CC(=O)C(Sc1nn(C)c(=S)s1)C(=O)Nc1ccccc1 (configuration not stated)	A3G deaminase 57, PfG6PD inh 61 | APOBEC3G confirm 40 | UDG ctr A3G inactive | PfGluPho conf inactive
CCc1nc(-c2ccc(-c3ccc(OC)cc3)nc2OC)no1	none (not shown: Neddylation inh)
O=C(Cn1c(=O)oc2ccccc21)Nc1n[nH]c(=S)s1	A3G deaminase 81 | APOBEC3G confirm 90 | UDG ctr A3G inactive
Cc1ccsc1S(=O)(=O)n1c(CN2CCOCC2)nc2ccccc21	none (no result: APOBEC3A inh, A3G deaminase, Neddylation inh, PfG6PD inh)
CCOC(=O)C1=C(C)N(c2ccc(OC)cc2)C(=O)/C1=C\c1ccc(O)c(OCC)c1	A3G deaminase 67 | APOBEC3G confirm inactive
Cc1nc(SCC(N)=O)[nH]c(=O)c1C	none (no result: APOBEC3A inh, A3G deaminase, Neddylation inh, PfG6PD inh)
NC(=S)C1COc2ccccc2O1 (configuration not stated)	none
COc1ccc2c3c(cccc13)N(C)N=C2C	A3G deaminase 45 | APOBEC3G confirm 40
Cn1c(CSCCOc2ccccc2)n[nH]c1=S	A3G deaminase 41 | APOBEC3G confirm inactive
Cc1cccc(C(=O)N2CCC(N3CCC(C(=O)N4CCOCC4)CC3)CC2)c1	none
CC(C)(C)NC(=O)C(c1ccc(C(F)(F)F)cc1)n1c(=O)c(-c2ccccc2)nc2ccccc21 (configuration not stated)	none (no result: APOBEC3A inh, A3G deaminase, PfG6PD inh)
COc1cc(OC)c(C2CC(=O)N3CN(c4ccccc4C)CSC3=C2C#N)cc1OC (configuration not stated)	A3G deaminase 44 (no result: Neddylation inh, PfG6PD inh) | APOBEC3G confirm inactive
COC(=O)C1CN(Cc2ccc(C)cc2)CCS(=O)(=O)N1Cc1cn(Cc2ccccc2)nn1 (configuration not stated)	none (no result: APOBEC3A inh, A3G deaminase, Neddylation inh, PfG6PD inh)
COc1ccc(C(=O)N/C(=C/c2ccco2)C(=O)NC2CCS(=O)(=O)C2)cc1 (configuration not stated)	none

Screening data from PubChem.
